SNCA viab count – counter-screen for SNCA expression inhibitors: cell viability. HEK-293-SNCA-luc viability, GF-AFC fluorescence, 24 h. Potency, µM (doses to about 57.1 µM), without a hit: top-dose activity change, negative = cytotoxicity, usual class: cytotoxic. 0.12% of 150,000 active. AID 1671193;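 also: potency is read from the fitted curve at half-maximal effect; 0% = DMSO-treated cells and -100% = medium-only wells without cells; nearly all actives have a fitted effect of over 30% in size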
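Cytotoxicity counterscreen: after 24 h compound treatment of genome-edited SNCA-luciferase HEK-293 cells, live-cell protease substrate GF-AFC read by fluorescence after 30 min; activity scaled between DMSO (0%) and medium-only (-100%), curves Hill-fitted.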
KDM5B inhibitor – KDM5B demethylase inhibition | KDM5B demethylase, FDH-coupled NADH fluorescence (FDH is formaldehyde dehydrogenase) | Potency, µM (series often up to 57.7 µM), most hits filed as inhibitors | 2.6% of 220,000 active | AID 1347165; also: potency is read from the fitted curve at half-maximal effect; 0% is about no effect; nearly all actives have a fitted effect of over 70% in size
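Compound dilutions met 200 nM (final) KDM5BΔAP for 10 min at room temperature before substrate addition. The substrate mix held 12.5 µM H3K4me3 with cofactors 25 µM α-ketoglutarate and 50 µM Fe²⁺. NADH signal gain over 30 min defined activity.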
SNCA expr inhib – SNCA gene expression inhibition; Potency, µM (titrated, usually from 57.2 µM), inactives show at the top dose activity change, negative = inhibition, hits mostly inhibitors; HEK-293 SNCA-luciferase knock-in, luminescence, 24 h; 0.17% of 140,000 active; AID 1671194;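 also: potency is read from the fitted curve at half-maximal effect; plate controls were DMSO cells for no effect and cell-free wells for full effect; nearly all actives have a fitted effect of over 45% in size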
IP6K1 inhibitor – blocks human inositol hexakisphosphate kinase 1; Q92551; IP6K1 kinase, ADP-Glo luminescence, 2 h; active compounds read low; activity change, % (series mostly up to about 58 µM); 0.81% of 140,000 active; in the data active = activity change below about -25%; also: % is scaled to controls: 0 for no effect and ±100 for the full control effect
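ADP-Glo luminescence measures ADP made by human IP6K1 during a 2 h RT reaction with ATP/IP6 (mix at 1.3 mM/130 uM); top library doses 57.5 and 19.1 uM final.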
* = called active by the depositor; i = inactive; ? = inconclusive; . = no result given; ! = a repeat was not active; [ ] = dose if it differs, or a comment. The list is not random: actives were taken first. Their share in the collection is about 2.8%. Unless noted, calls follow the shape of the dose curve; as a rule, active = well fitted curve in the direction sought with a large enough effect; inconclusive = small, poorly fitted or top-dose-only effect, or another doubt; inactive = no such curve, though single readings can be large; an effect the other way counts as inactive or inconclusive.

SMILES	SNCA viab count	KDM5B inhibitor	SNCA expr inhib	IP6K1 inhibitor
Cc1cccc(-c2nc3cnccn3c2NCCC(=O)NCc2ccc(F)c(Cl)c2)c1	?	28µM*	0%	19
COc1ccccc1-c1cn(C)c(=O)n2cc(CN3CCNC(=O)C3)nc12	0%[87.6 µM]	?	5%[87.6 µM]	2
O=C(Cc1ccc(F)cc1)NCCn1ccn2nc(-c3ccc(F)cc3)cc2c1=O	6%	i	-7%	-5
C=C(C=O)[C@]1(O)C[C@@]2(C)C(=CC1=O)C=C[C@H](OC(=O)/C=C/C=C/[C@H](C)CC)[C@@H]2C	8.2µM*	.	.	-16
COc1ccc(-c2nc3c(c(=O)[nH]2)CCN(S(=O)(=O)c2cccs2)C3)cc1	-7%	20µM*	-16%	29
COc1cccc(Nc2ccc3nnc(-c4cc(OC)ccn4)n3n2)c1	-24%[87.6 µM]	28µM*	23%[87.6 µM]	-23
CCCn1c(NC)nc2c1c(=O)n(C)c(=O)n2C	.	i	.	.
C=CCN(C)C(=O)[C@@H](C)C1CC[C@@]2(C)Cc3sc(-c4cccnc4)nc3[C@@H](C)[C@@H]2[C@H]1O (some centres undefined)	-4%[87.6 µM]	32µM*	?	0
O=c1ncn(CC2CC2)c2ccc(-c3ccc(F)cc3)nc12	4%[87.6 µM]	35µM*	77%[87.6 µM]	9
CN(C)c1ccc(-c2nnnn2[C@H]2CO[C@H]3[C@@H]2OC[C@H]3O)cc1	-2%[87.6 µM]	i	19%[87.6 µM]	10
COc1ccc(NC(=O)N2CCc3c(nc4cc(-c5ccccc5)[nH]n4c3=O)C2)c(C)c1	9%	20µM*	-17%	35
Cc1cccc(C)c1-c1nc(C(=O)N(C)C)n2ccccc12	0%[87.6 µM]	40µM*	-1%[87.6 µM]	30
Cn1cc(-c2cc(=O)c3ccnc(NCc4ccc5c(c4)OCO5)c3o2)cn1	-3%[87.6 µM]	32µM*	6%[87.6 µM]	-16
COc1ccc(Cl)cc1-c1ccc2c(c1)C(=O)N1CCN(C(=O)C3CC3)C[C@@H]1C(=O)N2	-5%[87.6 µM]	?	10%[87.6 µM]	-11
COc1ccc(C(=O)Nc2ccc(-c3noc([C@@H]4CCCN4C)n3)cn2)cc1	-16%[87.6 µM]	i	6%[87.6 µM]	-14
O=C(NCCc1ccccc1)c1cc(-c2ccsc2)c2nncn2n1	-12%	.	10%	-10
CCNC(=O)NCC1Cn2cccc2CN1C (centres undefined)	2%	22µM*	-20%	-2
O=C(COc1c(Cl)cccc1Cl)Nc1ccccc1N1CCCC1=O	.	i	.	.
Fc1ccc(CN2CC[C@H](c3nc4ccc(C(F)(F)F)cc4[nH]3)C2)cc1F	32µM*	i	7.9µM*	10
CC(C)NC(=O)c1cc(-c2ccc(Cl)cc2Cl)c2nncn2n1	5%[12.5 µM]	.	26%[87.6 µM]	4
N#Cc1ccc(CN2C[C@@H]3C(=O)N(CCN4CCc5ccccc5C4)C(=O)[C@@H]3C2)cc1	33%	25µM*	27%	-17
O=C(Cc1csc(-c2ccccc2)n1)N[C@H](c1ccccn1)C1CC(O)C1 (some centres undefined)	-1%	25µM*	-10%	8
Cc1nc(-c2ccccc2)n(Cc2ccccc2Cl)c(=O)c1CCO	12%	i	30%	17
Cc1ccc(-c2nnc([C@H]3CCN(C4CCC4)C3)o2)cc1	2%[87.6 µM]	32µM*	105%[87.6 µM]	-2
Cn1c2c(c3cc(F)ccc31)CN(C(=O)Nc1cccc(F)c1)CC2	-12%	?	58%	-4
SMILES	SNCA viab count	KDM5B inhibitor	SNCA expr inhib	IP6K1 inhibitor
O=C(Nc1ccc2c(c1)OCCCO2)c1ccccc1SCc1cccs1	.	i	.	.
O=C(CCC1CCN(c2cc(NC3CC3)ncn2)CC1)NCC1CC1	7%	i	1.4µM*	-6
CN(C)[C@@H]1C[C@@H](CO)N(Cc2cc(=O)n3c4c(cccc24)CCC3)C1	-9%	22µM*	10%	7
CC(C)C(=O)N1CC(=O)N(C2CCCCC2)CC(OCc2ccccc2)C1 (centres undefined)	5%	i	-11%	7
O=c1c2nc(-c3ccsc3)ccc2ncn1-c1ccc(F)cc1F	-10%[87.6 µM]	35µM*	18%[87.6 µM]	-4
c1ccc(-c2ccccc2Nc2cnc3ccc(N4CCOCC4)nn23)cc1	?	i	-23%[87.6 µM]	-18
Cc1ccc(-c2cccc(CN3CCCC(N[S+](C)(=O)[O-])C3)c2)cc1Cl (centres undefined)	-3%	.	?	-3
c1ccc(CCN2CCNc3cc(N4CCN(c5ccccn5)CC4)ncc3C2)cc1	?	?	17%[87.6 µM]	-8
COc1ccccc1-c1nc(C(=O)N2CCN(c3ncccn3)CC2)n2ccncc12	7%	?	2%	11
Cc1cc(CNC(=O)c2cc(-c3ccc(N4CCOCC4)cc3)cc3c2OCCN3C)no1	3%	?	-11%	-21
Cc1cc(C)c(C(=O)c2sc(Nc3cccc(F)c3)nc2N)cc1C	.	i	.	.
O=C([C@H]1CCC[C@H](O)C1)N1CCN(c2ccnc3nncn23)CC1	3%	?	-6%	7
COCCN1Cc2ccc(NCC(C)C)nc2C(C)(C(=O)Nc2ccncc2)C1 (centres undefined)	0%[87.6 µM]	28µM*	-13%[87.6 µM]	-5
CC(C)C1CN(c2cncc(C(=O)N3CCCC3)n2)CCC(=O)N1CC1CC1 (centres undefined)	8%	28µM*	5%	-2
O=C(NCCc1ccc(Cl)cc1)C1CCN(C(=O)c2ccc(-c3cccs3)cc2)CC1	.	.	.	-12
CC(=O)N1CCN(C(=O)CCc2ccnc(N3CCOCC3)c2)CC1	-6%	28µM*	7%	-8
COC(=O)[C@@H]1Cc2c([nH]c3ccccc23)[C@H]2C[C@@H](NCCCn3ccnc3)C[C@@H](c3ccc(F)cc3)N21	-25%	13µM*	-2%	-13
Cn1c(C(=O)NCc2ccoc2)nc2nc(-c3ccccc3)c(Cl)cc21	2%[87.6 µM]	35µM*	7%[87.6 µM]	-3
C[S+](=O)([O-])NCCNC(=O)c1ccc(-c2cccc(C(F)(F)F)c2)cc1	.	.	.	0
CC(=O)Nc1cccc(-c2cc(C3=CCOCC3)c3cncn3c2)c1	14%[87.6 µM]	40µM*	18%[87.6 µM]	7
CC(=O)c1ccc(NC(=O)c2cnn(-c3cccc(C)c3)c2-n2cccc2)cc1	.	i	.	.
O=C(NCCCc1ccccc1)C1CCN(c2ccnc3ccnn23)CC1	-7%	.	-17%	-4
Cc1ccc(-c2cccc(CN3CCCC3C(=O)N3CCCCC3)c2)cc1Cl (centres undefined)	.	.	.	17
CC(C)(Oc1nn(Cc2cccc(Cl)c2)c2ccccc12)C(=O)N1CCN(CCO)CC1	-9%	i	15%	6
Nc1nc2c(ncn2COC(CO)CO)c(=O)[nH]1	-18%	.	0.086µM*!	12
CN(C)Cc1nnc(C2CCN(C(=O)c3nc(N)nc4c3CCCC4)CC2)n1C	5%	25µM*	-2%	1
CCCc1noc(-c2cccn3c(CNC(=O)CCc4ccccc4)nnc23)n1	-15%	18µM*	-17%	1
COc1cc(OC)cc(-c2nc(C3CC(=O)N(c4ccc(C)cc4)C3)no2)c1 (centres undefined)	6%	32µM*	-20%	0
O=C(O)c1cccnc1SC(F)F	.	i	.	.
Cc1cc(Nc2ncc3cc(-c4c(Cl)cccc4Cl)c(=O)n(C)c3n2)ccc1F	-19%	.	.	6
